Assay outcomes deposited in PubChem by National Center for Advancing Translational Sciences (NCATS).
HT1080NT lethal – kills 2HG-producing HT-1080-NT fibrosarcoma cells; HT-1080-NT fibrosarcoma viability, CellTiter-Glo ATP luminescence, 48 h; Potency, µM (doses to about 46.1 µM), actives largely listed as cytotoxic; hit rate 1.6% among 360,000; AID 686970;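 further: NT is the 2HG producing partner of a matched IDH1 knockdown line; nearly all actives have a fitted effect of over 55% in size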
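HT-1080-NT; 750 cells/well; 5% FBS RPMI; 48 h compound, 37 degrees C; CellTiter-Glo luminescence; curve fitting and curve-class assignment.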
IL1B secr inh – inhibitors of inflammasome signaling (IL-1 beta secretion); THP-1 LPS/ATP IL-1B secretion, AlphaLISA, 16 h; hits give low values; activity change, % at 57.5 µM; hit rate 4.7% among 360,000; AID 743279; in the data active means activity change below about -50%; inconclusive means mostly about -30% to -49%
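Secreted IL-1B measured by AlphaLISA bead assay after 16 h compound exposure of THP-1 cells; compounds (final up to 57.5 uM) added 1 h before LPS (250 ng/mL) and ATP (1.25 mM) stimulation; lower signal means less secretion.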
HT1080 IDH1KD tx – toxicity to HT-1080 IDH1 knockdown cells (counter line). HT-1080 IDH1 knockdown viability, ATP luminescence, 48 h. Potency, µM (series often up to 46.1 µM), usual class: cytotoxic. hit rate 2% among 360,000
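IDH1KD HT-1080 cells, 750/well, RPMI + 5% FBS; compound pinned after 2 h settling; 48 h, 37 °C; CellTiter-Glo luminescence; % activity normalised to DMSO and no-cell wells; curves fitted, classed by r2 and efficacy.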
ELG1 DNA repair – ELG1-dependent DNA repair inhibition | HEK293T ELG1-luciferase reporter, luminescence, 16 h; DNA damage induced by 5-fluorouridine | Potency, µM (series often up to 46.1 µM), hits mostly inhibitors | hit rate 2.3% among 330,000; further: nearly all actives have a fitted effect of over 55% in size
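Overnight (16 hr) co-exposure of 2,000 cells/well to 5-fluorouridine and compound at 37 °C preceded detection. Luciferase was quantified via ONE-Glo luminescence; loss of signal denotes inhibition.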
TDP1 cell CPT – DT40-hTDP1 cell growth loss with CPT; chicken DT40 Tdp1-/-;hTDP1 cells + 20 nM CPT, ATP luminescence, 48 h; Potency, µM (series often up to 46.2 µM), actives largely listed as inhibitors; hit rate 12% among 420,000; further: nearly all actives have a fitted effect of over 55% in size
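Chicken DT40 Tdp1-/- cells stably complemented with human TDP1 were seeded at 400 cells/well in medium containing 20 nM camptothecin, exposed to pin-transferred compounds, and grown at 37 °C for at least 48 hr. Viability was read as ATP luminescence.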
DT40 TDP1 no CPT – qHTS for Inhibitors of human tyrosyl-DNA phosphodiesterase 1 (TDP1): qHTS in cells in absence of CPT | Potency, µM (titrated, usually from 46.2 µM), actives largely listed as inhibitors | DT40 Tdp1-/- hTDP1 cells, no CPT, ATP luminescence, 48 h | hit rate 15% among 420,000 | AID 686978, 2013; further: nearly all actives have a fitted effect of over 55% in size
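Cells were dispensed at 400 per well, compounds added by pin tool, plates incubated ≥48 hr at 37 °C, then CellTiter-Glo added for 30 min at room temperature before luminescence reading. Line: DT40 Tdp1-/- complemented with hTDP1; camptothecin omitted.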
Hits are given with their value; . = inactive; ? = inconclusive; / = no result shown; [ ] = dose if it differs, or a comment. Compounds with a hit are over-represented: about 19% of the library has one in this group of screens. Unless noted, the call rests on the fitted dose curve; in most records, active means well fitted curve in the direction sought with a large enough effect; inconclusive means small, poorly fitted or top-dose-only effect, or another doubt; inactive means no such curve, though single readings can be large; an effect the other way counts as inactive or inconclusive.

SMILES	HT1080NT lethal	IL1B secr inh	HT1080 IDH1KD tx	ELG1 DNA repair	TDP1 cell CPT	DT40 TDP1 no CPT
Cc1cc2ccccc2n1CCNC(=O)c1cccs1	.	.	.	?	.	?
COc1ccc(/C=N/NC(=O)c2cc3c(OC)ccc(OC)c3[nH]2)cc1O	2.3µM	.	0.41µM	?	0.37µM	0.21µM
COc1ccccc1-n1c(SCc2cc(=O)oc3cc(O)ccc23)nc2ccccc2c1=O	.	.	.	?	23µM	?
O=C(c1ccc(Cl)c(Cl)c1)N1CCC(=O)N(C(COCc2ccc(Cl)cc2)Cc2ccccc2)CC1 (stereo not drawn)	.	-73	?	?	?	16µM
N#C/C(=C/c1ccc(O)c(O)c1)C(=O)NCc1ccc(Cl)cc1	?	.	?	.	25.9µM	?
O=C(Nc1ccc(S(=O)(=O)N2CCCCC2)cc1)c1cccnc1Cl	.	.	.	.	?	?
CC1(C)CC(=O)C2=C(C1)NC(Nc1nc3ccccc3o1)=NC2c1ccccc1 (stereo not drawn)	/	/	/	/	2.8µM	2.8µM
N=C(N)c1ccc(Cl)cc1	.	.	.	.	.	.
Cc1ccc(S(=O)(=O)NC(=O)C2(C)CCN2C(=O)Cc2ccc(-c3ccccc3)cc2)nc1 (stereo not drawn)	.	.	.	/	.	.
O=C1Nc2cc(Cl)ccc2Oc2cc(Oc3ccccc3)ccc21	/	/	/	/	?	21µM
O=C1Nc2ccccc2-c2nnnn2C1N1CCCCC1 (stereo not drawn)	.	.	.	/	.	.
CCC(Sc1ccc2nnc(-c3ccc(OC)c(OC)c3)n2n1)C(=O)O (stereo not drawn)	.	.	.	.	.	.
O=C(COc1ccccc1C(=O)Nc1ccccc1)Nc1ccc2ccccc2c1	.	/	.	/	?	20µM
COc1cccc(/C=N/Nc2nc3ccccc3[nH]2)c1O	?	-55	12µM	4.1µM	18µM	23µM
N#CC(C(=S)Nc1ccccc1)c1nc2ccccc2[nH]1 (stereo not drawn)	.	.	.	13µM	5.2µM	5.2µM
O=S(=O)(c1ccc(Cl)cc1)N1CCN(c2ncnc3sccc23)CC1	?	?	?	?	6.51µM	5.8µM
CCCCN(C(=O)CSCC(=O)Nc1ccc(C)cc1)c1c(N)n(CCCC)c(=O)[nH]c1=O	.	.	.	.	?	?
O=C(Nc1cccn(Cc2c(Cl)cccc2Cl)c1=O)c1ccc(Cl)cc1Cl	?	-58.6	?	.	?	?
O=C(NCCc1ccc(Cl)cc1)C1CCN(C(=O)c2ccc(F)cc2)CC1	.	.	.	.	?	18.4µM
CCN(CC)CC(O)CCCCCCCCC(=O)OC (stereo not drawn)	.	.	.	.	.	.
COc1cc(-c2nnc(SCc3ccccc3Cl)o2)cc(OC)c1OC	.	-59	.	?	?	?
COc1cc(OC)c(C=CC(=O)c2ccccc2O)c(OC)c1	.	-59	?	/	?	?
O=C(CN1CCCCC1)N1CCCc2c1c(=O)oc1ccc(OCc3ccccc3)cc21	.	.	?	.	?	?
